Results as given in PubChem BioAssay (EPA / NIEHS).
Several values for one entry are separate records, joined by “and”; a condition that tells them apart may be missing. Equal entries are not always repeated. Activity calls are given as the source filed them. How the source made its calls: active means hit-call score of the fitted dose curve at least 0.9, where 1 is the maximum; inactive means score below 0.9.

Read-out: Interleukin-8 (IL8), CXCL8 (gene 3576)
Assay: BSK_hDFCGF_IL8: BioMAP Diversity Plus: hDFCGF Assay for Interleukin-8 (IL8) Biomarker Activity (AID 2283058)
Conditions: primary human foreskin fibroblasts; actives raise or lower the signal
Description: BSK_hDFCGF is a cell-based, multiplexed-readout assay that uses foreskin fibroblast, a human skin primary cell, with measurements taken at 24 hours after chemical dosing in a 96-well plate.BSK_hDFCGF_IL8 is an assay component measured in the BSK_hDFCGF assay. It measures IL-8 antibody related to regulation of gene expression using ELISA technology.Data from the assay component BSK_hDFCGF_IL8 was analyzed into 1 assay endpoint. This assay endpoint, BSK_hDFCGF_IL8, was analyzed with bidirectional fitting relative to DMSO as the negative control and baseline of activity. Using a type of binding reporter, gain or loss-of-signal activity can be used to understand changes in the signaling as they relate to the gene CXCL8. Furthermore, this assay endpoint can be referred to as a primary readout, because this assay has produced multiple assay endpoints where this one serves a signaling function. To generalize the intended target to other relatable targets, this assay endpoint is annotated to the cytokine intended target family, where the subfamily is interleukins.
The levels of cell surface (or secreted, indicated by the prefix "s") biomarker endpoints were measured by ELISA. Overt cytotoxicity to cells in confluent adherent cultures (all systems other than the BT system) was assessed by measuring total protein levels using sulforhodamine B (SRB) staining in parallel cultures at the time of biomarker measurements, indicated as SRB endpoints. For proliferation assays for adherent cell types, individual cell types are cultured at sub-confluence and relative cell numbers quantified by SRB staining at time points optimized for each system (48 h: 3C and CASM3C systems; 72 h: BT and HDF3CGF systems; 96 h: SAg system). SRB was performed by staining cells with 0.1% SRB after fixation with 10% TCA and reading wells at 560 nm.Viability and proliferation of PBMC (T cells) was quantified by Alamar Blue reduction for the SAg and BT systems. For PBMC viability (referred to as PBMC Cytotoxicity within the assay endpoint names), cells were plated (75,000/well in a 96-well plate) and then chemical samples added for 1 h before addition of activators, SEB and TSST-1 (20 ng/mL final concentration each). Cells were incubated for 90 h. Then, Alamar Blue (20 uL/well) (Invitrogen, Cat DAL1100) was added for 6 h, and the plates were read with a fluorescence microplate reader at 546/580 nm (excitation/emission). For PBMC proliferation, cells were plated and activated as above but incubated for only 16 h prior to addition of Alamar Blue. Plates were read after 6 h.

Structure (SMILES) | outcome | AC50
COC(OC)(C(=O)c1ccccc1)c1ccccc1 | inactive | –
C=CC(=O)OCC(C)OCC(C)OCC(C)OC(=O)C=C (stereo not given) | – | 33.1 µM (active)
CC1(C)CC(O)CC(C)(C)N1[O] | inactive | –
CCCCCCCCC(CO)CCCCCC (stereo not given) | inactive | –
CCCCCCCCCCCC(=O)N(C)CC(=O)O | inactive | –
CC/C=C\CCOC(=O)c1ccccc1O | inactive | –
c1ccc2sc(SSN3CCOCC3)nc2c1 | inactive | –
CC/C=C\C/C=C\C/C=C\CCCCCCCC(=O)OC | – | 20 µM (active)
Oc1c(Cl)cc(Cl)c(Cl)c1Cl | inactive | –
Cc1c(O)cccc1O | inactive | –
CC=C(C)C(C)=O | inactive | –
C=C(C)C(=O)OCCCCCCCCCCCC | inactive | –
Nc1ccc(C(=O)O)cc1 | inactive | –
CCOC(=O)C1=NOC(c2ccccc2)(c2ccccc2)C1 | inactive | –
COc1ccc(C(=O)c2ccccc2)c(O)c1 | inactive | –
c1ccc(Nc2cccc3ccccc23)cc1 | – | 35.1 µM (active) and 36.6 µM (active)
CC(C)c1cccc(C(C)C)c1N | inactive | –
CCC1(C)C(=O)N(Cl)C(=O)N1Cl (stereo not given) | inactive | –
C=CC(=O)OCCCCCCOC(=O)C=C | – | 20 µM (active)
CCCCCCOC(=O)CCCCC(=O)OCCCCCC | inactive | –

Structure (SMILES) | outcome | AC50
CC(c1cc(C(C)(C)C)cc(C(C)(C)C)c1O)c1cc(C(C)(C)C)cc(C(C)(C)C)c1O | inactive | –
CCNc1nc(NC(C)(C)C)nc(OC)n1 | inactive | –
Oc1ccccc1Cc1ccccc1O | inactive | –
CCc1cccc(C)c1N(C(=O)CS(=O)(=O)O)C(C)COC (stereo not given) | inactive | –
Cc1ccc([N+](=O)[O-])cc1N | inactive | –
CC1=CC=C(C(C)C)CC1 | inactive | –
O=C1CCCCCCCCCCCN1 | inactive | –
CCN1CN(CC)CN(CC)C1 | inactive | –
Fc1ccc(Br)cc1 | inactive | –
C=CC(=O)NC(C)(C)C | inactive | –
CC(C)CCCCCOC(=O)CS | inactive | –
Oc1ccc(/C=C/c2cc(O)cc(O)c2)cc1 | inactive | –
CC=C(C)C=CC=C(C)C | inactive | –
Nc1cccc(N)n1 | inactive | –
CCCCCCCCCCCC(C)=O | inactive | –
Nc1nc(N)nc(-c2ccccc2)n1 | inactive | –
CCCCCCCO | inactive | –
CC(CCC(=O)O)(c1ccc(O)cc1)c1ccc(O)cc1 | inactive | –
CCOC(=O)/C=C\C(=O)OCC | inactive | –
O=C(Cl)c1c(Cl)c(Cl)c(C(=O)Cl)c(Cl)c1Cl | inactive | –
